Laboratory results as given in PubChem BioAssay (NCI).
About 83,000 compounds went through this panel and 20% of them were active in at least one assay; those are over-represented in the sample as a whole.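 Step 1: grow cells in 96-well plates. Step 2: add test compound at a single concentration. Step 3: incubate 48 h. Step 4: record percent growth.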 Active and inactive are the calls of the source. How the source made its calls: active means growth percent below 10; inactive means the rest.

Tests used:
Experiment in all cases: NCI-60 one-dose screen, 48 h (100 = growth as untreated, 0 = no growth, -100 = all killed)
Conditions in all cases: 10 µM unless noted
SK-MEL-2 melanoma = system: SK-MEL-2 melanoma
EKVX NSCLC = system: EKVX NSCLC
SN12C renal = system: SN12C renal
UO-31 renal = system: UO-31 renal
TK-10 renal = system: TK-10 renal
ACHN renal = system: ACHN renal
CAKI-1 renal = system: CAKI-1 renal
A498 renal = system: A498 renal
CCRF-CEM leukemia = system: CCRF-CEM leukemia
MOLT-4 leukemia = system: MOLT-4 leukemia

Measured: growth

COCCn1c(Nc2ccc(C(=O)NO)cc2)nc2ccccc21
inactive: SK-MEL-2 melanoma 39.6% | EKVX NSCLC 56.5% | SN12C renal 66.3% | UO-31 renal 50.3% | TK-10 renal 26.7% | ACHN renal 57.1% | CAKI-1 renal 47.3% | A498 renal 84.2% | CCRF-CEM leukemia 48.5% | MOLT-4 leukemia 33.4%

COc1cc(NC(C)CCCN)c2ncccc2c1Sc1ccc(Cl)cc1 (stereo not given)
inactive: SK-MEL-2 melanoma 102% | EKVX NSCLC 71.9% | SN12C renal 64.9% | UO-31 renal 40.1% | TK-10 renal 78.6% | ACHN renal 74.8% | CAKI-1 renal 50.2% | A498 renal 55.9% | CCRF-CEM leukemia 44.7% | MOLT-4 leukemia 31.7%

CC[C@H](Nc1nc(N)nc(C2CC2)c1C#N)c1nc2cccc(NCc3ccc(C(=O)NO)cc3)c2c(=O)n1-c1ccccc1
inactive: SK-MEL-2 melanoma 26.2%
active: EKVX NSCLC 0.322% | SN12C renal 9.34% | UO-31 renal -80% | TK-10 renal 5.55% | ACHN renal -21% | CAKI-1 renal -44.5% | A498 renal -8.64% | CCRF-CEM leukemia 8.87% | MOLT-4 leukemia 2.13%

COc1ccc2[nH]c(C(=O)OCc3ccc4c(Br)cc(Br)c(O)c4n3)cc2c1
active: SK-MEL-2 melanoma -40.3% | EKVX NSCLC -70.9% | SN12C renal -71.2% | UO-31 renal -100% | TK-10 renal -95.6% | ACHN renal -98.3% | CAKI-1 renal -98.7% | A498 renal -17.1% | CCRF-CEM leukemia 3.76% | MOLT-4 leukemia -8.86%

CC1CN(CCCOC(=O)Nc2ccc(Cl)cc2)CCN1C(C)(C)C (stereo not given)
inactive: SK-MEL-2 melanoma 112% | EKVX NSCLC 96.9% | SN12C renal 113% | UO-31 renal 82.9% | TK-10 renal 99.8% | ACHN renal 133% | CAKI-1 renal 89.8% | A498 renal 95.2% | CCRF-CEM leukemia 90.3% | MOLT-4 leukemia 103%

N=c1n(Cc2ccccc2)c(N)cc(=O)n1Cc1ccccc1
active: EKVX NSCLC 0.834% | ACHN renal 4.21% | CAKI-1 renal 0.138% | MOLT-4 leukemia -28.6%
inactive: SK-MEL-2 melanoma 94.6% | SN12C renal 12.8% | UO-31 renal 13.4% | TK-10 renal 16.4% | A498 renal 40.6% | CCRF-CEM leukemia 21.4%

C#CCNC(=S)N/N=C(\C)c1ccccn1
inactive: SK-MEL-2 melanoma 74.3% | EKVX NSCLC 22.1% | SN12C renal 13.4% | TK-10 renal 50.9% | ACHN renal 15.7% | A498 renal 16.7% | CCRF-CEM leukemia 13.4%
active: UO-31 renal -13.9% | CAKI-1 renal -13.6% | MOLT-4 leukemia 3.54%

CC(C)[C@H](CN)NC[C@H](C)NS(=O)(=O)c1ccc(C(C)(C)C)cc1
inactive: SK-MEL-2 melanoma 101% | EKVX NSCLC 90% | SN12C renal 99.8% | UO-31 renal 77.1% | TK-10 renal 93.8% | ACHN renal 103% | CAKI-1 renal 94.1% | A498 renal 107% | CCRF-CEM leukemia 91.5% | MOLT-4 leukemia 92.6%

COc1ccc(CCN2COc3c([C@@H](C)CCC=C(C)C)ccc(C)c3C2)cc1OC
inactive: SK-MEL-2 melanoma 89.4% | EKVX NSCLC 63.2% | SN12C renal 52.8% | UO-31 renal 41.4% | TK-10 renal 76.9% | ACHN renal 70% | CAKI-1 renal 68.7% | A498 renal 66.2% | CCRF-CEM leukemia 62.6% | MOLT-4 leukemia 48.3%

OC(c1cc2c(Cl)cc(Cl)cc2c2cc(C(F)(F)F)ccc12)C1CCCCN1 (stereo not given)
active: SK-MEL-2 melanoma -65.3% | EKVX NSCLC -51.8% | SN12C renal -79.1% | UO-31 renal -87.6% | TK-10 renal -87.7% | ACHN renal -78.6% | CAKI-1 renal -62.5% | A498 renal 0.166% | CCRF-CEM leukemia -54.7% | MOLT-4 leukemia -62.6%

Cc1nn(-c2ccc(Cl)cc2)c(=O)n1CCN1CCOCC1
inactive: SK-MEL-2 melanoma 61.1% | EKVX NSCLC 75.5% | SN12C renal 89.6% | UO-31 renal 66% | TK-10 renal 64.4% | ACHN renal 38.7% | CAKI-1 renal 72.4% | A498 renal 105% | CCRF-CEM leukemia 63.2% | MOLT-4 leukemia 90.9%
